Wnt bcat act: activates Wnt/beta-catenin signaling in a reporter cell assay; activator, plate reader; activation, % at 9.35 µM; 300,000 tested, 1.2% active; in the data active = activation above about 30%, passing the limit was not always enough; inconclusive = no clear call, values can overlap the other calls
esBAF inh: SWI/SNF esBAF complex inhibition; mouse ES cells, Bmi1-luciferase knock-in reporter, 24 h; 100% = twice the neutral-well signal; reporter increase, % at 12.5 µM; 350,000 tested, 2% active; in the data active = activation above about 40%; inconclusive = no clear call, values can overlap the other calls;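 note: a rise in the Bmi1 reporter signal indicates esBAF inhibition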
HSF1 inhib: HSF1 inhibition. NIH3T3-HGL HSE-luciferase, MG132-induced, luminescence 8 h; stronger effect = lower value. activity change, negative = inhibition, % at 7.5 µM (by protocol). 300,000 tested, 0.77% active;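 active = more than half of replicate wells show activity change below -50%, luminescence cut by over half; inconclusive = some wells, but at most half, below -50%; inactive = no replicate well below -50%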;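 note: luciferase reports HSF-1 transcriptional activity via heat shock element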
HSF1 activator: increases HSF-1 driven luciferase reporter signal | activation, % at 9 µM | NIH3T3-HGL HSF-1 luciferase reporter, MG132, 8 h; 100% = twice DMSO control signal | AID 504408 | 300,000 tested, 1.7% active;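 active = mean replicate activation of at least 50% with a set share of replicates each reaching 50%; inconclusive = only one of those two conditions met; inactive = mean below 50% and too few replicates reaching it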
MITF TRPM1 HTS: increases MITF-driven TRPM1 promoter luciferase signal. activation, % at 12.5 µM. 300,000 tested, 0.75% active. SK-MEL-5 TRPM1-promoter luciferase, 24 h; % of positive control, neutral wells = 0. AID 588334;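 active = mean activation of at least 80% with every replicate also reaching 80%; inconclusive = mean reaches 80% but some replicate falls short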
Hits are given with their value; i = inactive; ? = inconclusive; nt = no result shown. Hits are enriched below; roughly 3.8% of the tested compounds scored in any of these assays.

SMILES	Wnt bcat act	esBAF inh	HSF1 inhib	HSF1 activator	MITF TRPM1 HTS
CCNC(=O)Nc1ccc2c(c1)C(=O)N(C)[C@@H]1CC[C@H](CC(=O)NCC3CC3)O[C@@H]1CO2	nt	i	nt	nt	nt
COCC(=O)Nc1ccc2c(c1)C(=O)N(C)C[C@H](OC)[C@@H](C)CN(CC1CCCCC1)[C@@H](C)CO2	nt	i	nt	nt	nt
CCc1ccc(-c2csc(NC(=O)Oc3ccccc3)n2)cc1	i	nt	i	i	i
CSc1nc(N)n2nc(-c3ccc(Cl)cc3)cc2n1	49	?	i	i	nt
CCN(CC)C(=O)COc1ccc(-c2ccccc2)cc1	nt	50	i	i	i
O=C(/C=C/c1ccc(OC2CSC2)cc1)c1ccccc1	39	?	i	i	i
C[C@@H]1CN([C@H](C)CO)S(=O)(=O)c2ccc(C#Cc3ccccc3F)cc2O[C@H]1CN(C)CC1CCOCC1	nt	i	nt	nt	nt
COc1ccccc1C(=O)Nc1ccc2c(c1)OC[C@H](C)N(C)C[C@@H](C)[C@H](OC)CN(C)C2=O	nt	i	nt	nt	nt
COCCN(CC(=O)Nc1cccc(C)c1C)C(=O)c1ccc2ccccc2n1	i	47	nt	nt	i
C[C@@H]1CN([C@H](C)CO)C(=O)c2cccc(NS(=O)(=O)c3ccccc3)c2O[C@H]1CN(C)Cc1ccc(C(F)(F)F)cc1	nt	i	nt	nt	nt
COc1ccc(-c2cn(-c3ccccc3)nc2CO)cc1	i	i	-89	i	i
CCCc1cc(=O)oc2cc(OCc3ccc(C(=O)O)cc3)ccc12	i	53.1	i	i	i
CCC(=O)Nc1ccc(OCc2nc3ccccc3s2)cc1	41	nt	i	i	i
C[C@@H]1CN([C@H](C)CO)C(=O)c2cc(C#Cc3ccccc3)cnc2O[C@H]1CN(C)C(=O)CCN1CCCCC1	nt	i	nt	nt	nt
Cc1ccc2cc3cc(C(=O)N4CC(C)CC(C)C4)oc3nc2c1 (stereo not drawn)	i	i	i	i	i
O=C(/C=C/c1ccccc1)Nc1cccnc1	39	i	i	i	nt
CC(C)(C)C(=O)/C(=C/c1ccc(Cl)cc1)n1cncn1	i	i	i	150	i
N=C1C(c2nc3ccccc3s2)=C(O)CN1C1CCCCC1	i	nt	i	54	i
Cc1ccc(-n2c(C)cc(C(=O)COC(=O)C3=NNC(=O)CC3)c2C)cc1	nt	i	i	i	i
Cc1ccc2oc(C(=O)Nc3nnc(C)s3)c(C)c2c1	57	65	i	i	i
Cc1cccc(N(C(=O)c2ccc(CN3CCOCC3)o2)C(C(=O)NC(C)(C)C)c2ccc(F)cc2)c1 (stereo not drawn)	nt	nt	i	64	i
C[C@H](CO)N1C[C@H](C)[C@@H](CN(C)Cc2ccccc2)Oc2ncc(C#CCN(C)C)cc2C1=O	nt	i	nt	nt	nt
CCCCNC(=O)Nc1ccc(C2SCCS2)cc1	i	i	i	69	nt
CC1CCC(NC(=O)c2ccc(NS(=O)(=O)c3ccc4[nH]c(=O)[nH]c4c3)cc2)CC1 (stereo not drawn)	i	nt	i	i	98.0
CCCCn1c(SCC(=O)NCc2ccco2)nc2c(sc3ccccc32)c1=O	i	i	-65	i	i
SMILES	Wnt bcat act	esBAF inh	HSF1 inhib	HSF1 activator	MITF TRPM1 HTS
C[C@@H]1CN([C@@H](C)CO)C(=O)c2cc(NC(=O)CCN3CCOCC3)ccc2O[C@H]1CN(C)Cc1ccc(Oc2ccccc2)cc1	nt	i	nt	nt	nt
Cc1ccc(S(=O)(=O)N(C)C[C@@H]2Oc3ncc(-c4ccccc4)cc3C(=O)N([C@H](C)CO)C[C@@H]2C)cc1	nt	i	nt	nt	nt
O=C(Nc1nc2ccccc2[nH]1)C1CCCC1	i	i	i	i	i
O=C(CNC(=O)c1ccccc1F)c1ccccc1	38	i	i	i	nt
O=C(COCc1cc(-c2cccs2)on1)NC1CCCCC1	i	i	i	i	i
O=C(NCCCN1CCCC1)c1ccc2c(Cl)c3c(nc2c1)CCCC3	nt	nt	i	i	i
O=C(/C=C/c1ccc(Cl)c([N+](=O)[O-])c1)Nc1cccnc1	i	53	i	i	i
CCn1c(C)cc(/C=C2/NC(=O)N(c3ccccc3)C2=O)c1C	i	nt	-52	i	i
CC(C)NC(=O)N(C)C[C@H]1Oc2ncc(C#Cc3ccncc3)cc2C(=O)N([C@H](C)CO)C[C@H]1C	nt	i	nt	nt	nt
CCCOc1ccc(-c2c(=O)n(OCC(=O)OCC)c3ccccc3[n+]2[O-])cc1	i	70	i	56	nt
O=C(CCc1ccccc1)Nc1ccc(N2CCCCC2)cc1	nt	50	i	i	i
Cc1ccccc1OCc1nc(-c2ccccc2)no1	nt	nt	i	i	97
N#C/C(=C\c1cn(Cc2ccccc2)c2ccccc12)C(=O)NCc1ccco1	i	nt	i	75	i
CCc1nnc(NC(=O)c2nc(S(=O)(=O)Cc3cccc(C)c3)ncc2Cl)s1	i	i	-65.0	i	i
C/C=C1\COC(C(=O)NCc2ccccc2)(C(F)(F)F)C=C1C=C(C)C (stereo not drawn)	i	i	i	153	i
CC(C)(C)c1ccc(NC(=O)c2ccccc2)c([N+](=O)[O-])c1	75	i	i	i	i
COc1ccc(-c2nn(-c3ccccc3)cc2C(=O)N2CCOCC2)cc1	nt	i	i	i	i
O=C1C(=C2CCCCC2)SC(=S)N1Cc1ccco1	i	i	i	i	i
COc1ccc(COc2ccc3c(C)cc(=O)oc3c2)cc1	i	i	i	i	?
COc1cc(/C=N/N=C2/C(=O)Nc3ccccc32)cc(OC)c1O	nt	nt	-72	i	i
CC(C)Oc1ccc(C(=O)NC2=NCCS2)cc1	i	nt	i	i	i
CCCCNC(=O)CCC(=O)Nc1ccc2nc(N3CCOCC3)cc(C)c2c1	i	43	i	i	nt
CN1CCN(c2nc(-c3ccc(Br)cc3)nnc2-c2ccccc2)CC1	i	i	i	i	nt
CCC(=O)N1C[C@@H](C)[C@@H](OC)CN(C)C(=O)c2cc(NC(=O)Nc3cccc(F)c3)ccc2OC[C@H]1C	nt	i	nt	nt	nt
CSc1ccc(-c2nnn(Cc3ccc(Br)cc3)n2)cc1	i	i	i	i	nt
SMILES	Wnt bcat act	esBAF inh	HSF1 inhib	HSF1 activator	MITF TRPM1 HTS
CCCC(=O)N1CCC1(C)C(=O)Nc1ccccc1-c1ccccc1 (stereo not drawn)	i	i	nt	nt	nt
C[C@@H]1CN([C@@H](C)CO)C(=O)c2cccc(NS(=O)(=O)c3ccc(F)cc3)c2O[C@@H]1CN(C)S(C)(=O)=O	nt	i	nt	nt	nt
COc1cc(/C=N\NC(C)=O)ccc1OC/C=C/c1ccccc1	i	i	i	i	i
Cc1c(NC(=O)c2ccc(C(C)(C)C)cc2)cccc1[N+](=O)[O-]	i	nt	i	72	i
COc1ccc(S(=O)(=O)N(C)C[C@@H]2Oc3c(NC(=O)c4ccncc4)cccc3C(=O)N([C@H](C)CO)C[C@@H]2C)cc1	nt	i	nt	nt	nt
N#CCCCC#Cc1ccc2c(c1)COc1c3ccccc3nn1-2	i	i	-64	i	i
COc1cc(/C=N/NC(=S)NC2CC3CCC2C3)ccc1O (stereo not drawn)	i	i	i	57	i
CN1C/C(=C\c2ccc(N3CCOCC3)cc2)C(=O)/C(=C/c2ccc(N3CCOCC3)cc2)C1	nt	i	i	132.8	i
COc1cc2ccccc2cc1C(=O)NC1CCCCC1	i	45.5	nt	nt	i
Cc1ccccc1N=C1NC(=O)/C(=C/c2cccn2C)S1	i	nt	i	i	i
CCOC(=O)/C=C1\SCC(=O)N1CC(=O)Nc1ccc2c(c1)CCC2	43	i	i	i	i
C[C@H](CO)N1C[C@H](C)[C@@H](CN(C)C(=O)Nc2ccc3c(c2)OCO3)OCCCC[C@H](C)Oc2ccc(NS(=O)(=O)c3ccc(Cl)cc3)cc2C1=O	nt	i	nt	nt	nt
CNc1ccccc1C(=O)OCC(=O)c1ccc(F)cc1	i	nt	i	i	i
CC(=O)Nc1ccc2oc(-c3ccccc3Br)nc2c1	nt	nt	i	?	i
